Source: PubChem BioAssay AID1159580 (chemical genetic matrix, 2015)
Values joined by “and” are separate entries in the source; they are usually repeats but may differ in a detail not shown here. Identical values can stand only once. The whole screen tested about 5,500 compounds, of which about 2,000 (36%) were called active. Inconclusive results (about 18%) are left out. Rule as the data show it: active = normalized growth mostly below about 0.91 (no sharp cut-off); inconclusive = no clear call, values can overlap the other calls; inactive = mostly above about 0.92. The list shows a part of the results. The source holds several records for some structures; these can differ, active in one and inactive in another.

Assay: chemical genetic growth profiling, strain panel (AID 1159580);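 also: tested at 20 µM; growth read once vehicle control cultures reached saturation at 30 °C; 1 = growth at the plate median or of vehicle wells; lower values mean less growth of the strain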
Conditions: growth OD
[1] = S. cerevisiae deletion strains, locus YHR030C, strain SLT2, stronger effect = lower value
[2] = S. cerevisiae deletion strains, locus YJL095W, strain BCK1, stronger effect = lower value

Measured: normalized growth

CCCCCCCCCCCCCCCCCC(=O)OC(CC(=O)O)C[N+](C)(C)C (stereo unspecified)
0.96 (inactive) and 0.778 (active): S. cerevisiae deletion strains, locus YPL241C, strain CIN2, stronger effect = lower value
0.976 (inactive) and 0.122 (active): S. cerevisiae deletion strains, locus YGR078C, strain PAC10, stronger effect = lower value
1.03 (inactive) and 0.297 (active): S. cerevisiae deletion strains, locus YMR307W, strain GAS1, stronger effect = lower value
0.983 (inactive) and 0.182 (active): S. cerevisiae deletion strains, locus YNL322C, strain KRE1, stronger effect = lower value
active: S. cerevisiae deletion strains, locus YAL013W, strain DEP1, stronger effect = lower value 0.117 | S. cerevisiae deletion strains, locus YAL040C, strain CLN3, stronger effect = lower value 0.47 | S. cerevisiae deletion strains, locus YBR021W, strain FUR4, stronger effect = lower value 0.0953 | S. cerevisiae deletion strains, locus YCL029C, strain bik1, stronger effect = lower value 0.316 | S. cerevisiae deletion strains, locus YDL035C, strain GPR1, stronger effect = lower value 0.283 | S. cerevisiae deletion strains, locus YDL074C, strain BRE1, stronger effect = lower value 0.238 | S. cerevisiae deletion strains, locus YDL101C, strain DUN1, stronger effect = lower value 0.374 | S. cerevisiae deletion strains, locus YDL134C, strain PPH21, stronger effect = lower value 0.142 | S. cerevisiae deletion strains, locus YDL185W, strain tfp1, stronger effect = lower value 0.0578 | S. cerevisiae deletion strains, locus YDL192W, strain arf1, stronger effect = lower value 0.917 | S. cerevisiae deletion strains, locus YDR101C, strain arx1, stronger effect = lower value 0.679 | S. cerevisiae deletion strains, locus YDR150W, strain NUM1, stronger effect = lower value 0.583 | S. cerevisiae deletion strains, locus YDR162C, strain NBP2, stronger effect = lower value 0.0806 | S. cerevisiae deletion strains, locus YDR318W, strain mcm21, stronger effect = lower value 0.348 | S. cerevisiae deletion strains, locus YDR388W, stronger effect = lower value 0.0585 | S. cerevisiae deletion strains, locus YDR502C, strain sam2, stronger effect = lower value 0.619 | S. cerevisiae deletion strains, locus YEL061C, strain CIN8, stronger effect = lower value 0.44 | S. cerevisiae deletion strains, locus YER110C, stronger effect = lower value 0.156 | S. cerevisiae deletion strains, locus YER155C, strain BEM2, stronger effect = lower value 0.274 | S. cerevisiae deletion strains, locus YER167W, strain BCK2, stronger effect = lower value 0.214 | S. cerevisiae deletion strains, locus YGL078C, strain dbp3, stronger effect = lower value 0.62 | S. cerevisiae deletion strains, locus YGL086W, strain mad1, stronger effect = lower value 0.23 | S. cerevisiae deletion strains, locus YGL248W, strain PDE1, stronger effect = lower value 0.153 | S. cerevisiae deletion strains, locus YGR135W, strain pre9, stronger effect = lower value 0.185 | S. cerevisiae deletion strains, locus YGR229C, strain SMI1, stronger effect = lower value 0.797 and 0.0756 | S. cerevisiae deletion strains, locus YGR252W, strain gcn5, stronger effect = lower value 0.155 | [1] 0.109 | S. cerevisiae deletion strains, locus YHR079C, strain IRE1 (second series), stronger effect = lower value 0.585 | S. cerevisiae deletion strains, locus YHR094C, strain hxt1, stronger effect = lower value 0.608 | S. cerevisiae deletion strains, locus YHR129C, strain ARP1, stronger effect = lower value 0.637 | S. cerevisiae deletion strains, locus YHR200W, strain rpn10, stronger effect = lower value 0.871 | S. cerevisiae deletion strains, locus YIL066C, strain RNR3, stronger effect = lower value 0.0537 | S. cerevisiae deletion strains, locus YIL073C, strain SPO22, stronger effect = lower value 0.108 | S. cerevisiae deletion strains, locus YIL125W, strain kgd1, stronger effect = lower value 0.59 | S. cerevisiae deletion strains, locus YIR030C, strain dcg1, stronger effect = lower value 0.587 | [2] 0.0851 | S. cerevisiae deletion strains, locus YJL187C, strain SWE1 (second series), stronger effect = lower value 0.571 | S. cerevisiae deletion strains, locus YJR043C, strain POL32, stronger effect = lower value 0.567 | S. cerevisiae deletion strains, locus YJR075W, strain HOC1, stronger effect = lower value 0.146 | S. cerevisiae deletion strains, locus YKL009W, strain mrt4, stronger effect = lower value 0.504 | S. cerevisiae deletion strains, locus YKL085W, strain MDH1 (second series), stronger effect = lower value 0.56 | S. cerevisiae deletion strains, locus YKL085W, strain MDH1, stronger effect = lower value 0.56 | S. cerevisiae deletion strains, locus YKL190W, strain CNB1, stronger effect = lower value 0.0864 | S. cerevisiae deletion strains, locus YKR001C, strain vps1, stronger effect = lower value 0.89 | S. cerevisiae deletion strains, locus YLR058C, strain SHM2, stronger effect = lower value 0.598 | S. cerevisiae deletion strains, locus YLR102C, strain apc9, stronger effect = lower value 0.848 | S. cerevisiae deletion strains, locus YLR268W, strain sec22, stronger effect = lower value 0.168 | S. cerevisiae deletion strains, locus YLR330W, strain CHS5, stronger effect = lower value 0.0585 | S. cerevisiae deletion strains, locus YLR342W, strain FKS1 (second series), stronger effect = lower value 0.102 | S. cerevisiae deletion strains, locus YLR371W, strain rom2, stronger effect = lower value 0.9 | S. cerevisiae deletion strains, locus YLR418C, strain cdc73, stronger effect = lower value 0.101 | S. cerevisiae deletion strains, locus YML016C, strain PPZ1, stronger effect = lower value 0.229 | S. cerevisiae deletion strains, locus YML032C, strain rad52, stronger effect = lower value 0.499 | S. cerevisiae deletion strains, locus YML124C, strain tub3, stronger effect = lower value 0.88 | S. cerevisiae deletion strains, locus YMR078C, strain ctf18, stronger effect = lower value 0.392 | S. cerevisiae deletion strains, locus YMR223W, strain ubp8, stronger effect = lower value 0.406 | S. cerevisiae deletion strains, locus YNL067W, strain RPL9B, stronger effect = lower value 0.698 | S. cerevisiae deletion strains, locus YNL128W, strain TEP1, stronger effect = lower value 0.752 | S. cerevisiae deletion strains, locus YNL153C, strain GIM3, stronger effect = lower value 0.281 | S. cerevisiae deletion strains, locus YNL175C, strain NOP13, stronger effect = lower value 0.249 | S. cerevisiae deletion strains, locus YNL197C, strain WHI3, stronger effect = lower value 0.736 | S. cerevisiae deletion strains, locus YNL224C, strain SQS1, stronger effect = lower value 0.391 | S. cerevisiae deletion strains, locus YNL233W, strain BNI4, stronger effect = lower value 0.136 | S. cerevisiae deletion strains, locus YNL250W, strain rad50, stronger effect = lower value 0.69 | S. cerevisiae deletion strains, locus YNL271C, strain bni1, stronger effect = lower value 0.736 | S. cerevisiae deletion strains, locus YNL298W, strain CLA4, stronger effect = lower value 0.192 | S. cerevisiae deletion strains, locus YNL307C, strain MCK1, stronger effect = lower value 0.0704 | S. cerevisiae deletion strains, locus YOL006C, strain TOP1, stronger effect = lower value 0.101 | S. cerevisiae deletion strains, locus YOL147C, strain pex11, stronger effect = lower value 0.118 | S. cerevisiae deletion strains, locus YOR083W, strain WHI5 (second series), stronger effect = lower value 0.102 | S. cerevisiae deletion strains, locus YOR136W, strain idh2, stronger effect = lower value 0.773 | S. cerevisiae deletion strains, locus YOR144C, strain elg1, stronger effect = lower value 0.569 | S. cerevisiae deletion strains, locus YOR184W, strain ser1, stronger effect = lower value 0.0857 | S. cerevisiae deletion strains, locus YOR316C, strain cot1, stronger effect = lower value 0.582 | S. cerevisiae deletion strains, locus YPR119W, strain clb2, stronger effect = lower value 0.796 | S. cerevisiae deletion strains, locus YPR163C, strain tif3, stronger effect = lower value 0.0804 | S. cerevisiae deletion strains, locus YPR167C, strain met16, stronger effect = lower value 0.587 | S. cerevisiae deletion strains, strain wtn01, stronger effect = lower value 0.303 | S. cerevisiae strains, strain wild type, stronger effect = lower value 0.51
0.892 (inactive) and 0.209 (active): S. cerevisiae deletion strains, locus YPL055C, strain LGE1, stronger effect = lower value
1 (inactive) and 0.232 (active): S. cerevisiae deletion strains, locus YMR263W, strain SAP30, stronger effect = lower value
inactive: S. cerevisiae deletion strains, locus YBR229C, strain ROT2, stronger effect = lower value 1.03 | S. cerevisiae deletion strains, locus YCL061C, strain MRC1 (second series), stronger effect = lower value 0.991 | S. cerevisiae deletion strains, locus YDR363W, strain ESC2, stronger effect = lower value 0.985 | S. cerevisiae deletion strains, locus YER002W, strain NOP16, stronger effect = lower value 1.01 | S. cerevisiae deletion strains, locus YJL134W, strain LCB3, stronger effect = lower value 1.01 | S. cerevisiae deletion strains, locus YJL168C, strain set2, stronger effect = lower value 0.956 | S. cerevisiae deletion strains, locus YKL068W, stronger effect = lower value 1 | S. cerevisiae deletion strains, locus YLR039C, strain RIC1, stronger effect = lower value 1.1 | S. cerevisiae deletion strains, locus YLR262C, strain YPT6, stronger effect = lower value 1.09 | S. cerevisiae deletion strains, locus YNR052C, strain pop2, stronger effect = lower value 0.961 | S. cerevisiae deletion strains, locus YOR061W, strain CKA2, stronger effect = lower value 0.949 | S. cerevisiae deletion strains, locus YOR069W, strain VPS5, stronger effect = lower value 1 | S. cerevisiae deletion strains, locus YPR141C, strain kar3, stronger effect = lower value 1.05

CCC(=O)O[C@H](CC(=O)O)C[N+](C)(C)C
inactive: [1] 1.02 | S. cerevisiae deletion strains, locus YHR079C, strain IRE1, stronger effect = lower value 1.05 | [2] 1.05 | S. cerevisiae deletion strains, locus YJR066W, strain TOR1, stronger effect = lower value 0.967 | S. cerevisiae deletion strains, locus YLR113W, strain HOG1, stronger effect = lower value 1.02 | S. cerevisiae deletion strains, locus YNL183C, strain NPR1, stronger effect = lower value 0.988 | S. cerevisiae deletion strains, locus YOR231W, strain MKK1, stronger effect = lower value 1.04 | S. cerevisiae deletion strains, locus YPL256C, strain CLN2, stronger effect = lower value 1.04
